The text below walks through data of PubChem BioAssay (Tox21).

A number with no mark means an inactive call. Results filed as inconclusive are left out. Activity calls are given as the source filed them. Unless noted, calls come from the whole dose curve; as a rule, active = well fitted curve in the direction sought with a large enough effect in the repeat runs; inconclusive = weak or mixed curves; inactive = no such curve, though single readings can be large; an effect the other way counts as inactive or inconclusive.

The nature of experiment [1]: qHTS assay for small molecules that induce genotoxicity in human embryonic kidney cells expressing luciferase-tagged ATAD5 (AID 651632). Note: nearly all actives have a fitted effect of over 15% in size. In short, it runs like this: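 Cells were seeded at 2,000 per well, dosed with compound, and incubated 16 hr at 37C in 5% CO2. Luciferase activity was then quantified after a 30 min room-temperature incubation with Amplite.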
Experiment [2] in a line: qHTS assay for small molecules that induce genotoxicity in human embryonic kidney cells expressing luciferase-tagged ATAD5 - cell viability (AID 651634; calls by dose curve; note: nearly all actives have a fitted effect of over 25% in size; note: potency is the fitted concentration of half-maximal effect). In short, it runs like this: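 Cells (HEK293T, luciferase-tagged ATAD5) are seeded at 2,000 per well, dosed with compound or DMSO vehicle, and incubated 15.5 hr at 37C and 5% CO2. CellTiter-Fluor is added for 30 min before fluorescence is measured.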

Experiment [3] can be described thus: qHTS assay for small molecule disruptors of the mitochondrial membrane potential - cell viability (AID 720634; calls by dose curve;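 note: human HepG2 liver cancer cells; series mostly up to about 83 µM; nearly all actives have a fitted effect of over 20% in size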). In short, it runs like this: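 Cytotoxicity was measured by ATP quantitation in HepG2 wells that had first been treated with compound for 1 hr and stained with m-MPI dye; CellTiter-Glo incubation was 30 min at room temperature.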
Experiment [4] is described as follows: qHTS assay for small molecule disruptors of the mitochondrial membrane potential (AID 720635). Note: potency is the fitted concentration of half-maximal effect. In short, it runs like this:
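HepG2 cells exposed to compound 1 hr at 37C, then Mito-MPS dye 30 min. Ratio read of aggregate (540/590 nm) versus monomer (490/535 nm) fluorescence.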

Experiment [5] is described as follows: qHTS assay to test for compound auto fluorescence at 590 nm (red) in HepG2 cells (AID 720674). In short, it runs like this: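 Fluorescence at 590 nm emission following 540 nm excitation was recorded from HepG2 wells one hour after compound transfer, with DMSO-only wells as vehicle and Rose Bengal sodium equivalency as the scale.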
The nature of experiment [6]: qHTS assay to test for compound auto fluorescence at 535 nm (green) in HepG2 cells (AID 720675).
A short description of experiment [7]: qHTS assay to test for compound auto fluorescence at 460 nm (blue) in HEK293 cells (AID 720678). Summed up: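 Blue read-out at excitation 405 nm and emission 460 nm follows overnight compound exposure of HEK293 cells at 37C in 5% CO2. Activity is given as auto fluorescence equivalency to triamterene.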
Experiment [8] in a line: qHTS assay to test for compound auto fluorescence at 590 nm (red) in HEK293 cells (AID 720679). In short, it runs like this: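 Red channel, Ex/Em 540/590nm; signal expressed as equivalency to Rose Bengal sodium. HEK293, 2,000 cells/well, 10% dialyzed FBS; 23 nL compound pinned after 4-5 hr attachment; overnight 37C/5% CO2 before reading.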
Experiment [9] in a line: qHTS assay to test for compound auto fluorescence at 535 nm (green) in HEK293 cells (AID 720680).
Experiment [10] in a line: qHTS assay to test for compound auto fluorescence at 535 nm (green) in HEK293 cell free culture (AID 720682). In short, it runs like this:
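DMEM + 10% FBS, cell-free; cpd or DMSO pinned in; Ex485/Em535 read; output as fluorescein-equivalent signal.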

Experiment [11] is described as follows: qHTS assay to test for compound auto fluorescence at 590 nm (red) in HEK293 cell free culture (AID 720683). Summed up:
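Cell-free wells of DMEM with 10% FBS received compound, and intrinsic fluorescence was read at excitation/emission 540/590 nm. Values expressed as equivalence to Rose Bengal sodium.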

The nature of experiment [12]: qHTS assay to test for compound auto fluorescence at 590 nm (red) in HepG2 cell free culture (AID 720684). In short, it runs like this: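 Auto fluorescence equivalency versus Rose Bengal sodium, red channel Ex/Em 540/590 nm; compounds in cell-free MEM/10% FBS; DMSO vehicle control.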
Experiment [13] can be described thus: qHTS assay to test for compound auto fluorescence at 460 nm (blue) in HepG2 cell free culture (AID 720685). In short, it runs like this: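 Cell-free plates of MEM plus 10% FBS received 23 nL compound or DMSO vehicle; blue-channel (405/460 nm) intensity scored against triamterene as reference fluorophore.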
A short description of experiment [14]: qHTS assay to test for compound auto fluorescence at 535 nm (green) in HepG2 cell free culture (AID 720686).
Experiment [15] in a line: qHTS assay to test for compound auto fluorescence at 460 nm (blue) in HepG2 cells (AID 720687). Summed up: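 HepG2 cells in MEM with 10% FBS, attached overnight at 37 C, were exposed to compound or DMSO for 1 hr at 37 C, 5% CO2. Blue fluorescence was read at 405/460 nm, with triamterene as reference fluorophore.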
The target of experiment [16] is Glucocorticoid receptor (Homo sapiens) (UniProt P04150). The experiment is described as follows: qHTS assay to identify small molecule antagonists of the glucocorticoid receptor (GR) signaling pathway (AID 720692; active = well fitted inhibition curve with a large enough effect in the signal ratio in the repeat runs, not every such curve was filed as active; the % refers to the signal ratio). In short, it runs like this:
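Antagonism was scored as loss of dexamethasone-driven (5 nM final) reporter signal in HeLa cells bearing a glucocorticoid response element–beta-lactamase construct, after 18 h compound exposure at 37 C and 2 h FRET substrate loading.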

A short description of experiment [17]: qHTS assay for small molecule agonists of the p53 signaling pathway - cell viability (AID 651633; calls by dose curve;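 note: p53RE-bla HCT reporter cells with a stable beta-lactamase p53 reporter; series mostly up to about 83 µM; nearly all actives have a fitted effect of over 30% in size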). In short, it runs like this: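 p53RE-bla cells were treated with compound for 16 hours at 37 C. Cytotoxicity was then measured as CellTiter-Glo luminescence after 30 min at room temperature.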
The target of experiment [18] is Glucocorticoid receptor (Homo sapiens) (UniProt P04150). Put plainly: qHTS assay to identify small molecule agonists of the glucocorticoid receptor (GR) signaling pathway (AID 720691; active = well fitted activation curve with a large enough effect in the signal ratio in the repeat runs, not every such curve was filed as active; the % refers to the signal ratio). In short, it runs like this:
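Steps: seed GR-bla HeLa cells, incubate 4 h at 37 C/5% CO2; pin-transfer DMSO-dissolved compounds; incubate 18 h at 37 C; add LiveBLAzer B/G FRET substrate; after 2 h at room temperature, measure fluorescence.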

Experiment [19] can be described thus: qHTS assay to test for compound auto fluorescence at 460 nm (blue) in HEK293 cell free culture (AID 720681). Summed up:
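Compounds were added to cell-free DMEM with 10% FBS and fluorescence read directly. The blue channel used 405 nm excitation and 460 nm emission, with triamterene as the reference fluorophore.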
% is set by controls: 0 for no effect and ±100 for the full control effect.

Sequence of Glucocorticoid receptor (Homo sapiens) (P04150 whole entry, looked up): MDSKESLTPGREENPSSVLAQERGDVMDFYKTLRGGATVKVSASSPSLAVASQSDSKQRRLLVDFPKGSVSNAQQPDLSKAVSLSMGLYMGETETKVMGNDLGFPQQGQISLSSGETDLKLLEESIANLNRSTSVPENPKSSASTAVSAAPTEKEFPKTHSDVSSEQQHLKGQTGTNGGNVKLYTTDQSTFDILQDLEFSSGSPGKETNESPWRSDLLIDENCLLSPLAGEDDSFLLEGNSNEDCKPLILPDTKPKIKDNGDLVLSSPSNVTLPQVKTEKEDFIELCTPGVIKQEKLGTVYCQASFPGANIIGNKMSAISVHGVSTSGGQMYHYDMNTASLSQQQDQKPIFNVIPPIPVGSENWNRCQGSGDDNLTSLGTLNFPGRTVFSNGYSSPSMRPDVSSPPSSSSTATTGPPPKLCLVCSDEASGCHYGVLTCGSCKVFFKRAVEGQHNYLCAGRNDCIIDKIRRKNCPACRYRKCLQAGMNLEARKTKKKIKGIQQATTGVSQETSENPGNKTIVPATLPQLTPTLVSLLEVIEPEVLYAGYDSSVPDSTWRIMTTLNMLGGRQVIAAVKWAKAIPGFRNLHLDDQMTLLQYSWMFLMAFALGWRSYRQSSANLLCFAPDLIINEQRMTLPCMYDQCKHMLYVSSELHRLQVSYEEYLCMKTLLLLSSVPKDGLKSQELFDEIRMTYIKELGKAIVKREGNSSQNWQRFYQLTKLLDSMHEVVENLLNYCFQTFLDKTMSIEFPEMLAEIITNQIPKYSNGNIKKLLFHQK

Take `CN1CCN(c2c(F)cc3c(=O)c(C(=O)O)cn4c3c2SCC4)CC1`: the Potency result in [1], in experiment [2], in [3], in experiment [4] and in experiment [16] was “inactive” throughout. In addition, the result in experiment [5], in [6], in experiment [7], in [8], in experiment [9] and in experiment [10] was inactive. The outcome in [11], in experiment [12], in experiment [13], in [14] and in [15] was inactive.
On to `CC(=O)Oc1cc(C(C)C)c(OCCN(C)C)cc1C`, for which the Potency result in experiment [1], in experiment [17], in [2], in [18] and in experiment [16] was “inactive” in each case. In addition, the fluorescence, relative to Rose Bengal in experiment [5] is 0.0269% [at 18.6 µM]. The fluorescence, % of fluorescein control in experiment [6] is 0.0486% [at 18.6 µM]; in [14], -0.0374% [at 18.6 µM]. In [7], the fluorescence, % of triamterene is -0.184% [at 18.6 µM]. In addition, the fluorescence, % of fluorescent control in experiment [8] was -0.192% [at 18.6 µM]; in [11], -0.128% [at 18.6 µM]; in [13] it was -0.0726% [at 18.6 µM]; in [15] it was -0.0099% [at 18.6 µM]. For the same molecule, the fluorescence, % of fluorescein in experiment [9] was -0.013% [at 18.6 µM]. Further, the activity change in experiment [10] was -0.0795% [at 18.6 µM].
Regarding `O=C(CC(=O)C(F)(F)F)c1ccccc1`, the Potency entry in experiment [1] and in experiment [17] was “inactive” in each case. Moreover, the Potency in experiment [4] was 15.6 µM (active). In addition, the result in [5], in experiment [6], in experiment [7], in experiment [8], in experiment [9] and in experiment [19] was inactive. In addition, the outcome in experiment [10], in [13], in [14] and in experiment [15] was inactive.
Turning to `CC(C)=CCCC(C)CCOC=O` (stereo unspecified), the Potency entry in experiment [1], in experiment [17], in [18] and in experiment [16] was “inactive” in each case. The Potency in experiment [2] is 54.5 µM (active). The molecule was called inactive in experiment [6], in experiment [7], in experiment [8], in experiment [9], in [10] and in [11]. The call in [12], in experiment [13], in [14] and in [15] was inactive.
`CC(C)O`: the Potency result in experiment [1], in [2], in [3] and in [4] was “inactive” in each case. The molecule was classed as inactive in experiment [5], in experiment [6], in [7], in experiment [8], in experiment [9] and in experiment [19]. The molecule was called inactive in experiment [10], in [11], in experiment [12], in experiment [13], in [14] and in experiment [15].
On to `CCN(CCCc1ccccc1)CCCc1ccccc1`, for which the Potency entry in [1], in experiment [17] and in [3] was “inactive” in each case. In addition, the fluorescence, relative to Rose Bengal in experiment [5] is 0.32% [at 18.6 µM]. Besides, the fluorescence, % of fluorescein control in experiment [6] is -0.0397% [at 18.6 µM]; in experiment [14] it was 0.0299% [at 18.6 µM]. Further, the fluorescence, % of triamterene in experiment [7] is 0.0775% [at 18.6 µM]. Moreover, the fluorescence, % of fluorescent control in [8] was -0.195% [at 18.6 µM]; in experiment [19], -0.0197% [at 18.6 µM]; in experiment [11], 0.107% [at 18.6 µM]; in [13] it was 0.009% [at 18.6 µM]; in experiment [15], -0.0033% [at 18.6 µM]. The fluorescence, % of fluorescein in [9] is 0.159% [at 18.6 µM]. Also, the activity change in [10] was 0.0298% [at 18.6 µM]. Moreover, the fluorescence, % of Rose Bengal in experiment [12] was -0.137% [at 18.6 µM].
`CCC(=O)c1ccc2c(c1)N(CCCN(C)C)c1ccccc1S2`: the Potency entry in experiment [1], in experiment [17] and in experiment [2] was “inactive” throughout. The result in experiment [5], in experiment [6], in experiment [7], in experiment [8], in [9] and in experiment [19] was inactive. Moreover, the molecule was called inactive in [10], in experiment [11], in experiment [12], in experiment [13], in experiment [14] and in [15].
Turning to `CC1=C(O)C(=O)OC1C` (stereo unspecified), the Potency entry in [1], in [17], in [3], in [4], in [18] and in experiment [16] was “inactive” in each case. In addition, the molecule was called inactive in experiment [5], in experiment [6], in experiment [7], in experiment [8], in experiment [9] and in experiment [10]. The outcome in experiment [11], in experiment [13], in experiment [14] and in experiment [15] was inactive.
